According to PubChem BioAssay (NCATS):
Several values for one entry are separate records, joined by “and”; a condition that tells them apart may be missing. Equal entries are not always repeated. Records with an inconclusive call do not appear. Activity calls are given as the source filed them. The call rests on the fitted dose curve; in most records, active means well fitted curve in the direction sought with a large enough effect; inconclusive means small, poorly fitted or top-dose-only effect, or another doubt; inactive means no such curve, though single readings can be large; an effect the other way counts as inactive or inconclusive. Non-standard residues stand in square brackets, D forms with d. Residues, ends and D or L forms follow the SMILES beside them. *: point of attachment. Sta = CC(C)C[C@H](N)[C@@H](O)CC(=O)O; Isovaleryl = CC(C)CC(=O)*

Experiments:
[1] = qHTS of pediatric cancer cell lines to identify multiple opportunities for drug repurposing: Confirmatory screen for LAN-5 cells (AID 1347113); further: nearly all actives have a fitted effect of over 65% in size; further: potency means the concentration at half of the fitted maximal effect
How it was run: (§1)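 Viability after 48 h compound treatment at 37C, 500-1,000 cells/well, read as ATP luminescence with CellTiter-Glo. Primary screens used 11-point (MIPE, 0.78 nM-46 µM) or 8-point (NPC, 0.59 nM-46 µM) final concentrations; follow-up screens used 11-point dilutions.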

[2] = qHTS of pediatric cancer cell lines to identify multiple opportunities for drug repurposing: Confirmatory screen for NB-EBc1 cells (AID 1347115);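 further: cells exposed to compound for 48 h before the viability read; nearly all actives have a fitted effect of over 45% in size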; further: potency means the concentration at half of the fitted maximal effect
How it was run: as §1

[3] = qHTS of pediatric cancer cell lines to identify multiple opportunities for drug repurposing: Confirmatory screen for TC32 cells (AID 1347118);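 further: cells exposed to compound for 48 h before the read; nearly all actives have a fitted effect of over 65% in size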; further: potency means the concentration at half of the fitted maximal effect
How it was run: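 Measured quantity: luminescence from CellTiter-Glo, reflecting metabolically active TC32 cells following 48 h of compound. Curves came straight from multi-point titrations, with 8 or 11 points in primary and 11 in confirmatory screening.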

[4] = qHTS of pediatric cancer cell lines to identify multiple opportunities for drug repurposing: Confirmatory screen for MG 63 (6-TG R) cells (AID 1347119); further: nearly all actives have a fitted effect of over 55% in size; further: potency means the concentration at half of the fitted maximal effect
How it was run: as §1

[5] = qHTS of pediatric cancer cell lines to identify multiple opportunities for drug repurposing: Confirmatory screen for control Hh wild type fibroblast cells (AID 1347121); further: nearly all actives have a fitted effect of over 70% in size; further: potency means the concentration at half of the fitted maximal effect
How it was run: as §1

[6] = qHTS of pediatric cancer cell lines to identify multiple opportunities for drug repurposing: Confirmatory screen for U-2 OS cells (AID 1347122); further: nearly all actives have a fitted effect of over 65% in size; further: potency means the concentration at half of the fitted maximal effect
How it was run: as §1

[7] = qHTS of pediatric cancer cell lines to identify multiple opportunities for drug repurposing: Confirmatory screen for Rh41 cells (AID 1347123);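 further: 48 h compound exposure; nearly all actives have a fitted effect of over 60% in size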; further: potency means the concentration at half of the fitted maximal effect
How it was run: as §1

[8] = qHTS of pediatric cancer cell lines to identify multiple opportunities for drug repurposing: Confirmatory screen for RD cells (AID 1347124);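 further: cells exposed to compound for 48 h before viability readout; nearly all actives have a fitted effect of over 65% in size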; further: potency means the concentration at half of the fitted maximal effect
How it was run: as §1

[9] = qHTS of pediatric cancer cell lines to identify multiple opportunities for drug repurposing: Confirmatory screen for Rh18 cells (AID 1347125); further: nearly all actives have a fitted effect of over 55% in size; further: potency means the concentration at half of the fitted maximal effect
How it was run: as §1

[10] = qHTS of pediatric cancer cell lines to identify multiple opportunities for drug repurposing: Confirmatory screen for Saos-2 cells (AID 1347127); further: nearly all actives have a fitted effect of over 60% in size; further: potency means the concentration at half of the fitted maximal effect
How it was run: as §1

[11] = qHTS of pediatric cancer cell lines to identify multiple opportunities for drug repurposing: Confirmatory screen for OHS-50 cells (AID 1347128);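 further: compound exposure lasted 48 h at 37 degrees C; nearly all actives have a fitted effect of over 55% in size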; further: potency means the concentration at half of the fitted maximal effect
How it was run: as §1

[12] = tested on: Zika virus NS2B-NS3 protease (unlinked); experiment: Optimization of GU AMC qHTS for Zika virus inhibitors: Unlinked NS2B-NS3 protease assay (AID 1347151); further: series mostly up to about 52 µM; nearly all actives have a fitted effect of over 80% in size
How it was run: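 Noncovalent complex of NS2B hydrophilic domain and NS3 protease domain, 25 nM final, in 10 mM Tris-HCl pH 8.0, 0.01% Tween 20. AMC fluorescence change over 15 min at room temperature was fitted to a 4-parameter Hill equation.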

[13] = tested on: Zika virus NS2B-NS3 protease; experiment: Primary screen GU AMC qHTS for Zika virus inhibitors (AID 1347154); further: nearly all actives have a fitted effect of over 70% in size; further: potency means the concentration at half of the fitted maximal effect
How it was run: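 Unlinked Zika NS2B hydrophilic domain–NS3 protease complex at 25 nM in 10 mM Tris-HCl pH 8.0, 0.01% Tween 20, with an AMC peptide substrate. Fluorescence change (340/450 nm) over 15 min at room temperature, normalized to controls, fitted to 4-parameter Hill.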

[14] = qHTS of pediatric cancer cell lines to identify multiple opportunities for drug repurposing: Confirmatory screen for DAOY cells (AID 1347114); further: nearly all actives have a fitted effect of over 65% in size; further: potency means the concentration at half of the fitted maximal effect
How it was run: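 Viability measured as metabolically active cells via CellTiter-Glo luminescence following 48 hours of compound exposure, 11-point dilutions in confirmatory testing. 500-1,000 cells/well plated 5 hours before dosing; controls were DMSO and 2.3 µM bortezomib.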

[15] = molecular target: N-terminal Xaa-Pro-Lys N-methyltransferase 1 (Homo sapiens) (UniProt Q9BV86); experiment: qHTS Assay for Inhibitors of N-terminal methyltransferase 1 (NTMT1): LOPAC validation of the NTMT1 SAHH-coupled ThioGlo3 Assay (AID 1347143);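 further: SAH from peptide methylation measured as thiol fluorescence via SAHH coupling and ThioGlo3; nearly all actives have a fitted effect of over 70% in size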; further: potency means the concentration at half of the fitted maximal effect
Chain of N-terminal Xaa-Pro-Lys N-methyltransferase 1 (Homo sapiens) (Q9BV86 whole entry, looked up): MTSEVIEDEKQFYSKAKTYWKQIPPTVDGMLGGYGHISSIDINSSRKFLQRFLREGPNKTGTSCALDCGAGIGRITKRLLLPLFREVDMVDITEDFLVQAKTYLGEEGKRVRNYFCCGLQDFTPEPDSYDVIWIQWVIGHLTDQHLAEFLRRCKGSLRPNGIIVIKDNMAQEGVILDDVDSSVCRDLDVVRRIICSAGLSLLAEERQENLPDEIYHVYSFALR
How it was run: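 Steps: dispense 125nM NTMT1; pin-transfer test compounds at several concentrations, with 1uM RCC1-6 peptide as control; incubate 1 min; start with reagent holding 100uM SAM, 10uM SAHH, 15uM ThioGlo3; read at 0 and 30 min.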

[16] = molecular target: Furin (Homo sapiens) (UniProt P09958); experiment: Furin counterscreen qHTS for Zika virus inhibitors (AID 1347149);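 further: purified recombinant full-length human furin enzyme at 5 nM; fluorescence gain from furin cutting a BOC-RVRR-AMC peptide substrate over 15 min; top concentration of the series differs between compounds; nearly all actives have a fitted effect of over 70% in size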
Chain of Furin (Homo sapiens) (P09958 whole entry, looked up): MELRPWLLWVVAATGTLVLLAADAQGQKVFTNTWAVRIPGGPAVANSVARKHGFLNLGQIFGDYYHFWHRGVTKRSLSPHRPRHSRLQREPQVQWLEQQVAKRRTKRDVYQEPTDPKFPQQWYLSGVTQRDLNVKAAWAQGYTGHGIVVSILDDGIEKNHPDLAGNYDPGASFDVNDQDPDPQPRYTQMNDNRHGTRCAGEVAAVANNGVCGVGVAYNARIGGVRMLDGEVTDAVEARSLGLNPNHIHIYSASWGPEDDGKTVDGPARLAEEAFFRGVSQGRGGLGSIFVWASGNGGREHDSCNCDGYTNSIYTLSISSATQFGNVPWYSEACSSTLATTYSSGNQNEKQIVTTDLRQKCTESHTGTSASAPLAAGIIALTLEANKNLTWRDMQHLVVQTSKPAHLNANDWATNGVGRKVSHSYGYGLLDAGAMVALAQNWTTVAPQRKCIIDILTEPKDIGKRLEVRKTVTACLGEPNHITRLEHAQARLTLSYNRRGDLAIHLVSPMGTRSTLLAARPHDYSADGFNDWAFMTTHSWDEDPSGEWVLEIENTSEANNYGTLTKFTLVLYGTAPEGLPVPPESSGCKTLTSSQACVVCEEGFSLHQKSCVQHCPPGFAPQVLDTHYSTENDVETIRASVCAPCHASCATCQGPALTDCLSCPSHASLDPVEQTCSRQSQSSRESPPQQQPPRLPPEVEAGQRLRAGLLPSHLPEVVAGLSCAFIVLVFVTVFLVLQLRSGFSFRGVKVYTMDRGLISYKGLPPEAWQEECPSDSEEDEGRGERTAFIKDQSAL
How it was run: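 Counterscreen measures cleavage of 2 microM BOC-RVRR-AMC, below its ~15 microM Km, by 5 nM full-length human furin at pH 7.0 after a 15-min compound preincubation. Inhibition derives from the 15-min fluorescence increase at 37C.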

[17] = tested on: Zika virus NS2B-NS3 protease (linked construct); experiment: Confirmatory screen NINDS AMC qHTS for Zika virus inhibitors (AID 1347152); further: nearly all actives have a fitted effect of over 70% in size; further: potency means the concentration at half of the fitted maximal effect
How it was run: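 Purified NS2B-NS3 protease with NS2B hydrophilic domain linked to NS3 protease domain by flexible linker, 1 nM final in 10 mM Tris-HCl pH 8.0, 0.01% Tween 20. Compounds preincubated 15 min, room temperature; Bz-Nle-KRR-AMC 10 microM (Km 18.3 µM); 15-min fluorescence change, 4-parameter Hill fit.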

[18] = tested on: Zika virus NS2B-NS3 protease (unlinked complex); experiment: Confirmatory screen GU AMC qHTS for Zika virus inhibitors (AID 1347153); further: nearly all actives have a fitted effect of over 70% in size; further: potency means the concentration at half of the fitted maximal effect
How it was run: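 Unlinked enzyme 25 nM, Tris pH 8.0/0.01% Tween 20; cpd 15 min RT, dark; + AMC substrate 10 µM (Km 18.3 µM); 340/450 nm read at t0 and 15 min; % inhibition → 4-param fit.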

[19] = ZIKV-mCherry secondary qHTS for Zika virus inhibitors (AID 1347158); further: potency means the concentration at half of the fitted maximal effect
How it was run: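 This orthogonal imaging screen measured ZIKV-mCherry infection of Vero cells exposed to compound, MOI 1, 48-72 h. Percent infection came from segmented nuclei scored mCherry-positive above 3 SD of negative controls.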

Measured: Potency

O=C(CCc1ccc(O)cc1)c1c(O)cc(O)cc1O
not listed: [13] | [14] | [15] | [16] | [17] | [18] | [19]
inactive: all other assays above

Clc1ccc(C(Cn2ccnc2)OCc2ccsc2Cl)c(Cl)c1 (configuration not stated)
inactive: [5] | [13]
active: [1] 20.8 µM | [3] 11.7 µM | [9] 14.7 µM | [10] 10.4 µM | [11] 11.7 µM

O=C1c2c(O)cc(O)cc2OC(c2ccc(O)c(O)c2)C1O (configuration not stated)
active: [15] 25.1 µM
not listed: [13] | [16] | [17] | [18] | [19]
inactive: all other assays above

CC(C)CC(=O)N[C@H](C(=O)N[C@H](C(=O)N[C@@H](CC(C)C)[C@@H](O)CC(=O)N[C@@H](C)C(=O)N[C@@H](CC(C)C)[C@@H](O)CC(=O)O)C(C)C)C(C)C (Isovaleryl-VV[Sta]A[Sta]-OH)
active: [3] 5.85 µM
inactive: [14] | [2] | [13]

Nc1nc(OCc2ccccc2)c2[nH]cnc2n1
not listed: [1] | [4] | [13] | [14] | [16] | [17] | [18] | [19]
inactive: all other assays above

C[C@]12CCC(=O)C=C1CC[C@@H]1[C@H]2[C@@H](O)C[C@@]2(C)[C@H]1CC[C@]2(O)C(=O)CO
not listed: [3] | [12] | [13] | [15] | [16] | [17] | [18] | [19]
inactive: all other assays above

C=C(c1ccc(C(=O)O)cc1)c1cc2c(cc1C)C(C)(C)CCC2(C)C
active: [17] 19.2 µM | [18] 19.2 µM and 21.5 µM | [13] 9.61 µM and 14.4 µM | [19] 7.08 µM
not listed: [3] | [6] | [10] | [12] | [15]
inactive: all other assays above

Cc1c(C(=O)NN2CCCCC2)nn(-c2ccc(Cl)cc2Cl)c1-c1ccc(Cl)cc1
inactive: [5] | [8]
active: [14] 23.3 µM | [3] 23.3 µM | [6] 16.5 µM | [7] 18.5 µM | [10] 20.8 µM

CCOc1cc(CC(=O)N[C@@H](CC(C)C)c2ccccc2N2CCCCC2)ccc1C(=O)O
not listed: [2] | [4] | [12] | [15] | [16] | [17] | [18] | [19]
inactive: all other assays above

Clc1ccc(C(Cn2ccnc2)OCc2ccc(Sc3ccccc3)cc2)c(Cl)c1 (configuration not stated)
active: [14] 18.5 µM | [3] 10.4 µM | [6] 18.5 µM
inactive: [9]

CCCOc1ccc2nc(NC(=O)OC)[nH]c2c1
inactive: [5] | [9] | [13]
active: [14] 0.928 µM | [3] 0.928 µM | [4] 1.17 µM | [6] 2.08 µM | [8] 1.65 µM | [10] 0.827 µM

Nc1ncn([C@H]2C[C@H](O)[C@@H](CO)O2)c(=O)n1
not listed: [3] | [12] | [15] | [16] | [17] | [18] | [19]
inactive: all other assays above

Nc1nc(Cl)nc2c1ncn2[C@H]1C[C@H](O)[C@@H](CO)O1
active: [3] 0.737 µM | [4] 16.5 µM
inactive: [14] | [5] | [6] | [7] | [9] | [10] | [13]

O=C(NCC1CCCCN1)c1cc(OCC(F)(F)F)ccc1OCC(F)(F)F (configuration not stated)
active: [3] 5.22 µM
not listed: [11] | [12] | [15] | [16] | [17] | [18] | [19]
inactive: all other assays above

Oc1ccc(-c2nc(-c3ccc(F)cc3)c(-c3ccncc3)[nH]2)cc1
active: [1] 1.04 µM | [2] 5.22 µM | [3] 0.737 µM | [4] 14.7 µM | [7] 1.47 µM | [9] 23.3 µM | [11] 3.69 µM | [15] 79.4 µM
inactive: [14] | [5] | [6] | [8] | [17] | [18] | [13]

CC(C)C[C@H](NC(=O)[C@H](Cc1ccccc1)NC(=O)c1cnccn1)B(O)O
active: [1] 0.0329 µM | [14] 0.0131 µM | [2] 0.0465 µM | [3] 0.0414 µM | [4] 0.0208 µM | [5] 0.827 µM | [6] 0.0585 µM | [7] 0.0165 µM | [8] 0.0414 µM | [9] 0.0465 µM | [10] 0.208 µM | [11] 0.0737 µM
inactive: [16] | [12] | [13]
